From the supplement of paper PMC3545927
The list shows a part of the results. How many sequences the whole screen found active is unknown.

B1: HC1914 (peptide)
chain: CATTPCSGKWAGNASASA
B2: HC1547 (peptide)
chain: CAPPQPEYDLAGNASASA
B3: FS-1874 (peptide)
chain: CAVQARDLGPAGNASASA
B4: HC2260 (peptide)
chain: CAEVVTSTWCAGNASASA
B5: FS-2843 (peptide)
chain: CARVRRRLDLAGNASASA
B6: FS-2104 (peptide)
chain: CARVRRAAAEAGNASASA
B7: HC1408 (peptide)
chain: CAASKVKANLAGNASASA
B8: FS-1338 (peptide)
chain: CAHKKRSARDAGNASASA
B9: FS-1699 (peptide)
chain: CARETRSFTKAGNASASA
B10: FS-2918 (peptide)
chain: CARETRYVELAGNASASA
B11: FS-186 (peptide)
chain: CARETRSARDAGNASASA
B12: HC564 (peptide)
chain: CAAYALDTEVAGNASASA
B13: HC1743 (peptide)
chain: CAMEECSQALAGNASASA
B14: FS-1841 (peptide)
chain: CARTKKSSVQAGNASASA
B15: FS-2828 (peptide)
chain: CARTKRGWMWAGNASASA
B16: FS-2468 (peptide)
chain: CARTRRISQTAGNASASA
B17: FS-2385 (peptide)
chain: CARTRRSWVWAGNASASA
B18: FS-3108 (peptide)
chain: CARTKRSSTTAGNASASA
B19: FS-2613 (peptide)
chain: CARTKRSWVWAGNASASA
B20: FS-2827 (peptide)
chain: CARTKRFSHTAGNASASA
B21: FS-2880 (peptide)
chain: CARACRGVTTAGNASASA
B22: HC2298 (peptide)
chain: CADTEVVTSTAGNASASA
B23: FS-2829 (peptide)
chain: CARTKRHRSTAGNASASA
B24: FS-2877 (peptide)
chain: CAPSKRGNSTAGNASASA
B25: HC1678 (peptide)
chain: CATEECSQHLAGNASASA
B26: HC97 (peptide)
chain: CAVVCYSMSYAGNASASA
B27: HC128 (peptide)
chain: CAEVVMSTWVAGNASASA

Molecular target: furin, P09958
Sequence (P09958 whole entry): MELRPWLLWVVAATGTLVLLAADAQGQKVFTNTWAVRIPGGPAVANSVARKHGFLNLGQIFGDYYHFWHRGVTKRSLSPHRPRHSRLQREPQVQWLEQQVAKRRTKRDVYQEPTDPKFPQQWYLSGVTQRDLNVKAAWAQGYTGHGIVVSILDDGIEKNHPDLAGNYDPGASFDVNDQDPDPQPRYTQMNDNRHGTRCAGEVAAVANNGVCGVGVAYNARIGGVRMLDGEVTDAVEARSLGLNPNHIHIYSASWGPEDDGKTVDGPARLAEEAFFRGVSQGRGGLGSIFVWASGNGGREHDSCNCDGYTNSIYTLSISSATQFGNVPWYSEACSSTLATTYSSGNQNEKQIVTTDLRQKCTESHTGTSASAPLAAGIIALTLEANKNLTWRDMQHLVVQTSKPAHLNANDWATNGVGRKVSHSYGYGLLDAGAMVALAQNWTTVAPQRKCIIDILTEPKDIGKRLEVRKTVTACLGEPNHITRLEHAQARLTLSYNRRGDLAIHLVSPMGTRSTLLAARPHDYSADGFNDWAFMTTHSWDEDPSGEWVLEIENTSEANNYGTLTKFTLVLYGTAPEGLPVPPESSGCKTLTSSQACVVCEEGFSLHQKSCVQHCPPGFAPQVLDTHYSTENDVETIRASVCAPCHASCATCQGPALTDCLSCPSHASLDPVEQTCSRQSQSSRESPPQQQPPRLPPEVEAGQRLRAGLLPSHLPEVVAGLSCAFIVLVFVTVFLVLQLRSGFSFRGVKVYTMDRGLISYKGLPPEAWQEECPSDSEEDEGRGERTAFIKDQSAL
Assay: furin cleavage Z-score vs untreated control; higher = more cleavage, active = 3.5 or more, inactive = 1 or less, 8 variable residues between constant flanks
Outline: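 To give the cleavage Z-score, log read counts were set against furin-free reactions, lowess-adjusted and scaled by median absolute deviation. These counts came from PCR adapter-tagged, sequenced DNA released when purified furin cut 8-mer peptides fused to a cDNA oligonucleotide and held on magnetic beads by their N-terminus. Digests were 0.01 ml, 1:10 enzyme:substrate, in 50 mM HEPES pH 7.5 with CaCl2 and NaCl, for 7.5, 15 or 30 min.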

Row | Sequence | furin cleavage Z-score (7.5 min) | furin cleavage Z-score (15 min) | furin cleavage Z-score (30 min)
1 | B1 | -1.59 (inactive) | 1.19 | -1.38 (inactive)
2 | B2 | -0.102 (inactive) | 2.02 | -0.964 (inactive)
3 | B3 | -2.04 (inactive) | -0.417 (inactive) | -1.57 (inactive)
4 | B4 | -0.517 (inactive) | 2.75 | 0.14 (inactive)
5 | B5 | 2.08 | 5.18 (active) | 6.19 (active)
6 | B6 | 12.4 (active) | 11.6 (active) | 8.72 (active)
7 | B7 | 2.23 | 1.5 | -1.01 (inactive)
8 | B8 | 9.15 (active) | 11 (active) | 8.17 (active)
9 | B9 | -0.268 (inactive) | -1.13 (inactive) | 0.163 (inactive)
10 | B10 | 0.274 (inactive) | 0.951 (inactive) | 1.86
11 | B11 | 4.31 (active) | 4.67 (active) | 5.64 (active)
12 | B12 | -0.288 (inactive) | -0.347 (inactive) | 0.258 (inactive)
13 | B13 | 1.12 | 0.147 (inactive) | 0.968 (inactive)
14 | B14 | 0.0621 (inactive) | -0.697 (inactive) | -0.462 (inactive)
15 | B15 | -0.833 (inactive) | 1.19 | 3.46
16 | B16 | -0.0765 (inactive) | 0.134 (inactive) | 0.486 (inactive)
17 | B17 | 0.299 (inactive) | -0.875 (inactive) | 3.19
18 | B18 | 6.96 (active) | 8.23 (active) | 7.55 (active)
19 | B19 | 2.5 | 3.65 (active) | 6.25 (active)
20 | B20 | 1.99 | 3.53 (active) | 5.48 (active)
21 | B21 | 0.00727 (inactive) | -0.299 (inactive) | 0.871 (inactive)
22 | B22 | -0.856 (inactive) | -0.105 (inactive) | -0.202 (inactive)
23 | B23 | 2.1 | 4.17 (active) | 5.45 (active)
24 | B24 | -0.745 (inactive) | -0.0005 (inactive) | 0.164 (inactive)
25 | B25 | -0.115 (inactive) | 0.32 (inactive) | 0.469 (inactive)
26 | B26 | -0.487 (inactive) | -0.359 (inactive) | 1.4
27 | B27 | -0.73 (inactive) | -0.446 (inactive) | -0.0354 (inactive)
